Screening results from PubChem.
A selection: hits, their analogues and other compounds. The true share with any hit is near 1.2%.
RGS7-Gao reg: modulates binding of RGS7 to human Galphao. binding response (% of control), % at 10 µM. P09471. hit rate 0.35% among 220,000. AID 1439. Multiplexed bead flow cytometry; actives lie on both sides; in the data active means binding response below about 49% or above about 150%; inconclusive means no clear call, values can overlap the other calls; inactive means in between;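 further: fluorescent Galphao held in activated GDP-AlF4 state binding bead-coupled RGS7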
RGS4-Gao reg: human RGS4-Galphao interaction regulation; binding response (% of control), % at 10 µM; P09471; hit rate 0.33% among 220,000; Multiplexed bead flow cytometry, RGS4-Galphao binding; actives lie on both sides; AID 1415; in the data active means binding response below about 49% or above about 150%; inactive means in between;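 further: fluorescent Galphao activated with aluminum fluoride binding bead-coupled RGS4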
GSH bead fluor: GSH bead compound fluorescence profile; GSH beads flow cytometry, compound fluorescence 488/530 nm; hits give high values; fluorescence (KMESF) at 10 µM; hit rate 0.25% among 190,000; AID 1776; in the data active means fluorescence above about 89;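 further: glutathione beads carrying GST-tagged Bcl family fusion proteins plus one bare bead set; values are compound well signal with DMSO vehicle wells as background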
RGS8-Gao: human RGS8-Galphao interaction regulation. P09471. multiplexed bead flow cytometry, RGS8-Galphao binding; actives lie on both sides. response (percent of control binding), % at 10 µM. hit rate 0.34% among 220,000; in the data active means response below about 60% or above about 140%; inactive means in between;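 further: Galphao activated as the GDP aluminium fluoride complex binding bead-coupled RGS8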
Avidin bead fluor: avidin bead compound fluorescence profile; fluorescence (KMESF) at 10 µM; Avidin beads, compound fluorescence 488/530 nm, flow cytometry; hits give high values; AID 1775; hit rate 0.38% among 220,000; in the data active means fluorescence above about 47
RGS16-Gao: RGS16-Galphao interaction regulator (human). O15492+P09471. bead-based flow cytometry RGS16-Galphao binding, fluorescence; actives lie on both sides. binding response (% of control), % at 10 µM. hit rate 0.38% among 220,000; call rule not given here;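 further: Galphao activated by GDP with aluminum fluoride before binding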
An asterisk follows results filed as active; [ ] = remark or other dose.

Screening Cc1nc([N+](=O)[O-])c(C(=O)OCc2ccccc2C#N)n1C returned RGS7-Gao reg 102.8, RGS4-Gao reg 101.8, GSH bead fluor 10, RGS8-Gao 103.1, Avidin bead fluor 13 and RGS16-Gao 102.2.
`CC(C)Sc1n[nH]c(=O)n1-c1cccc(C(F)(F)F)c1` gave RGS7-Gao reg inconclusive, RGS4-Gao reg 82.3, RGS8-Gao 93.0, Avidin bead fluor 3 and RGS16-Gao 88.6.
`COc1ccccc1NC(=O)/C(=C\c1cccs1)NC(=O)c1ccco1` gave RGS7-Gao reg inconclusive, RGS4-Gao reg 119.2, RGS8-Gao 110.8, Avidin bead fluor 49* and RGS16-Gao 123.9.
O=C(/C=C/c1ccc2c(c1)OCO2)Nc1nc2ccc(F)cc2s1 was read as RGS7-Gao reg inconclusive, RGS4-Gao reg 98.8, RGS8-Gao 99.7, Avidin bead fluor 10 and RGS16-Gao 99.0.
For Cc1cc(C(=O)OCC(=O)c2ccc(Br)s2)c(C)o1 the results were RGS7-Gao reg 82.4, RGS4-Gao reg 82.7, GSH bead fluor 269*, RGS8-Gao 91.1, Avidin bead fluor 7 and RGS16-Gao 86.3.
For CSCC[C@H](NC(=O)Nc1ccc(S(N)(=O)=O)cc1)C(=O)O the results were RGS7-Gao reg inconclusive, RGS4-Gao reg 98.8, RGS8-Gao 100.7, Avidin bead fluor 21 and RGS16-Gao 100.2.
Screening COc1ccccc1-c1cc(C(F)(F)F)nc(S(C)(=O)=O)n1 returned RGS7-Gao reg 100.6, RGS4-Gao reg 101.8, GSH bead fluor 483*, RGS8-Gao 103.9, Avidin bead fluor 10 and RGS16-Gao 106.2.
Screening O=C(OCc1ccc(Cl)c(Cl)c1)c1cnccn1 returned RGS7-Gao reg 103.6, RGS4-Gao reg 103.0, GSH bead fluor 270*, RGS8-Gao 100.3, Avidin bead fluor 9 and RGS16-Gao 106.1.
For O=C1S/C(=C\c2ccc(N3CCOCC3)o2)C(=O)N1Cc1ccc(F)cc1 the results were RGS7-Gao reg 152.8*[activator], RGS4-Gao reg 164.8*[activator], GSH bead fluor 15, RGS8-Gao 123.5, Avidin bead fluor 31 and RGS16-Gao 386.3.
For CC(C)=CC(=O)OCC(=O)Nc1ccccc1Cl the results were RGS7-Gao reg 100.7, RGS4-Gao reg 98.4, GSH bead fluor 266*, RGS8-Gao 97.9, Avidin bead fluor 7 and RGS16-Gao 99.0.
For CCOC(=O)c1ccc2c(c1)nc(SCC(=O)c1ccco1)n2CC the results were RGS7-Gao reg 95.5, RGS4-Gao reg 97.0, GSH bead fluor 255*, RGS8-Gao 91.5, Avidin bead fluor 5 and RGS16-Gao 52.4.
For CCN(CCCCCN(C)C)Cc1cc2ccccc2o1 the results were RGS7-Gao reg 95.5, RGS4-Gao reg 100.8, GSH bead fluor 13, RGS8-Gao 98.5, Avidin bead fluor 10 and RGS16-Gao 93.9.
`COCCNc1ccnc2c(Cl)cccc12` gave RGS7-Gao reg 104.0, RGS4-Gao reg 99.0, GSH bead fluor 26, RGS8-Gao 95.6, Avidin bead fluor 4 and RGS16-Gao 76.6.
Screening Cc1ccc(-c2sc(C)nc2CC(=O)O)cc1 returned RGS7-Gao reg 96.0, RGS4-Gao reg 99.8, GSH bead fluor 33, RGS8-Gao 101.4, Avidin bead fluor 15 and RGS16-Gao 103.8.
CCOc1c(OC(C)=O)ccc(/C=C2\N=C(SCC)SC2=O)c1[N+](=O)[O-] was read as RGS7-Gao reg 112.7, RGS4-Gao reg 100.0, GSH bead fluor 27, RGS8-Gao 96.7, Avidin bead fluor 78* and RGS16-Gao 91.2.
Cc1ccc(CSC2=Nc3ccccc3C3=NC(CC(=O)NCc4ccco4)C(=O)N23)cc1 (stereo unspecified) was read as RGS7-Gao reg 97.2, RGS4-Gao reg 97.2, GSH bead fluor 51, RGS8-Gao 96.5, Avidin bead fluor 13 and RGS16-Gao 96.1.
Screening CCOc1ccccc1OCC(=O)Nc1nnc(C)s1 returned RGS7-Gao reg 130.9, RGS4-Gao reg 109.3, GSH bead fluor 30, RGS8-Gao 104.2, Avidin bead fluor 117* and RGS16-Gao 110.2.
